We go through 16 molecules from article PMC8222333, “AsCas12a ultra nuclease facilitates the rapid generation of therapeutic cell medicines”.

Among the targets are dAsCas12a E174R (Acidaminococcus sp., UniProt U2UMQ6 1-1307, E174R;D908A;E993A;D1235A); dAsCas12a S542R (Acidaminococcus sp., UniProt U2UMQ6 1-1307, S542R;D908A;E993A;D1235A); d-enCas12a (Acidaminococcus sp., UniProt U2UMQ6 1-1307, E174R;S542R;K548R;D908A;E993A;D1235A); d-enCas12a-Ultra (Acidaminococcus sp., UniProt U2UMQ6 1-1307, E174R;S542R;K548R;M537R;F870L;D908A;E993A;D1235A).

Holding throughout (test): Spec-seq (native PAGE EMSA with sequencing of bound and unbound); 25 mM Tris-HCl pH 7.4, 150 mM KCl, 5 mM MgCl2, 10% glycerol, 1 mM DTT, 40 ng/uL salmon sperm DNA; 400 nM Cas12a, 480 nM crRNA, 50 nM library, 37 C 1 h; native PAGE at room temperature; high values mean tight binding
What all share (conditions): protein: recombinant
Background: Mobility shift assays separate free from complexed probe on a gel.
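Note: relative affinity from the bound to unbound sequence frequency ratio in Spec-seq.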

B1: CTAG (dsDNA)
DNA 1: GCTATCTAGTGCTCAGTACGCACTGCTAGAGGAAACTTCTGGCAGGACCAGGTCATGAGATCGGAAGAGCACACGTCTGAACTCCAGTCA
DNA 2: TGACTGGAGTTCAGACGTGTGCTCTTCCGATCTCATGACCTGGTCCTGCCAGAAGTTTCCTCTAGCAGTGCGTACTGAGCACTAGATAGC
RNA: AAUUUCUACUCUUGUAGAUAGGAAACUUCUGGCAGGACC
Take B1: the binding signal with dAsCas12a E174R was -8.81 lnKA; in the assay with dAsCas12a S542R it was -8.57 lnKA; with d-enCas12a, -5.78 lnKA; with d-enCas12a-Ultra, -3.2 lnKA.

B2: GCCA (dsDNA)
DNA 1: GCTATCTAGTGCTCAGTACGCACTGGCCAAGGAAACTTCTGGCAGGACCAGGTCATGAGATCGGAAGAGCACACGTCTGAACTCCAGTCA
DNA 2: TGACTGGAGTTCAGACGTGTGCTCTTCCGATCTCATGACCTGGTCCTGCCAGAAGTTTCCTTGGCCAGTGCGTACTGAGCACTAGATAGC
RNA: AAUUUCUACUCUUGUAGAUAGGAAACUUCUGGCAGGACC
On to B2, for which the binding signal was -8.91 lnKA with dAsCas12a E174R, -6.67 lnKA with dAsCas12a S542R, -4.72 lnKA in the assay with d-enCas12a and -1.33 lnKA in the assay with d-enCas12a-Ultra.

B3: GTGC (dsDNA)
DNA 1: GCTATCTAGTGCTCAGTACGCACTGGTGCAGGAAACTTCTGGCAGGACCAGGTCATGAGATCGGAAGAGCACACGTCTGAACTCCAGTCA
DNA 2: TGACTGGAGTTCAGACGTGTGCTCTTCCGATCTCATGACCTGGTCCTGCCAGAAGTTTCCTGCACCAGTGCGTACTGAGCACTAGATAGC
RNA: AAUUUCUACUCUUGUAGAUAGGAAACUUCUGGCAGGACC
Consider B3, for which the binding signal in the assay with dAsCas12a E174R was -8.98 lnKA; in the assay with dAsCas12a S542R, -8.4 lnKA; with d-enCas12a, -5.24 lnKA; with d-enCas12a-Ultra, -2.1 lnKA.

B4: CTAT (dsDNA)
DNA 1: GCTATCTAGTGCTCAGTACGCACTGCTATAGGAAACTTCTGGCAGGACCAGGTCATGAGATCGGAAGAGCACACGTCTGAACTCCAGTCA
DNA 2: TGACTGGAGTTCAGACGTGTGCTCTTCCGATCTCATGACCTGGTCCTGCCAGAAGTTTCCTATAGCAGTGCGTACTGAGCACTAGATAGC
RNA: AAUUUCUACUCUUGUAGAUAGGAAACUUCUGGCAGGACC
For B4, the binding signal is -8.81 lnKA in the assay with dAsCas12a E174R, -8.52 lnKA in the assay with dAsCas12a S542R, -5.65 lnKA with d-enCas12a and -3.31 lnKA with d-enCas12a-Ultra.

B5: GCGC (dsDNA)
DNA 1: GCTATCTAGTGCTCAGTACGCACTGGCGCAGGAAACTTCTGGCAGGACCAGGTCATGAGATCGGAAGAGCACACGTCTGAACTCCAGTCA
DNA 2: TGACTGGAGTTCAGACGTGTGCTCTTCCGATCTCATGACCTGGTCCTGCCAGAAGTTTCCTGCGCCAGTGCGTACTGAGCACTAGATAGC
RNA: AAUUUCUACUCUUGUAGAUAGGAAACUUCUGGCAGGACC
For the molecule B5, the binding signal with dAsCas12a E174R is -8.88 lnKA; in the assay with dAsCas12a S542R it was -8.38 lnKA; in the assay with d-enCas12a, -5.81 lnKA; in the assay with d-enCas12a-Ultra, -3.32 lnKA.

B6: GTCA (dsDNA)
DNA 1: GCTATCTAGTGCTCAGTACGCACTGGTCAAGGAAACTTCTGGCAGGACCAGGTCATGAGATCGGAAGAGCACACGTCTGAACTCCAGTCA
DNA 2: TGACTGGAGTTCAGACGTGTGCTCTTCCGATCTCATGACCTGGTCCTGCCAGAAGTTTCCTTGACCAGTGCGTACTGAGCACTAGATAGC
RNA: AAUUUCUACUCUUGUAGAUAGGAAACUUCUGGCAGGACC
For B6, the binding signal with dAsCas12a E174R was -8.52 lnKA; in the assay with dAsCas12a S542R, -6.38 lnKA; with d-enCas12a it was -2.71 lnKA; with d-enCas12a-Ultra, -0.526 lnKA.

B7: GGGG (dsDNA)
DNA 1: GCTATCTAGTGCTCAGTACGCACTGGGGGAGGAAACTTCTGGCAGGACCAGGTCATGAGATCGGAAGAGCACACGTCTGAACTCCAGTCA
DNA 2: TGACTGGAGTTCAGACGTGTGCTCTTCCGATCTCATGACCTGGTCCTGCCAGAAGTTTCCTCCCCCAGTGCGTACTGAGCACTAGATAGC
RNA: AAUUUCUACUCUUGUAGAUAGGAAACUUCUGGCAGGACC
Take B7: the results for the binding signal with dAsCas12a E174R, with d-enCas12a and with d-enCas12a-Ultra were -8.85 lnKA, -5.75 lnKA and -3.49 lnKA, respectively.

B8: CTCT (dsDNA)
DNA 1: GCTATCTAGTGCTCAGTACGCACTGCTCTAGGAAACTTCTGGCAGGACCAGGTCATGAGATCGGAAGAGCACACGTCTGAACTCCAGTCA
DNA 2: TGACTGGAGTTCAGACGTGTGCTCTTCCGATCTCATGACCTGGTCCTGCCAGAAGTTTCCTAGAGCAGTGCGTACTGAGCACTAGATAGC
RNA: AAUUUCUACUCUUGUAGAUAGGAAACUUCUGGCAGGACC
With B8, the binding signal with dAsCas12a E174R is -8.73 lnKA; with dAsCas12a S542R, -7.58 lnKA; with d-enCas12a, -3.44 lnKA; in the assay with d-enCas12a-Ultra, -0.714 lnKA.

B9: TCGG (dsDNA)
DNA 1: GCTATCTAGTGCTCAGTACGCACTGTCGGAGGAAACTTCTGGCAGGACCAGGTCATGAGATCGGAAGAGCACACGTCTGAACTCCAGTCA
DNA 2: TGACTGGAGTTCAGACGTGTGCTCTTCCGATCTCATGACCTGGTCCTGCCAGAAGTTTCCTCCGACAGTGCGTACTGAGCACTAGATAGC
RNA: AAUUUCUACUCUUGUAGAUAGGAAACUUCUGGCAGGACC
On to B9, for which the binding signal with dAsCas12a E174R is -8.87 lnKA; with dAsCas12a S542R, -8.02 lnKA; with d-enCas12a, -5.8 lnKA; in the assay with d-enCas12a-Ultra, -3.45 lnKA.

B10: TGCA (dsDNA)
DNA 1: GCTATCTAGTGCTCAGTACGCACTGTGCAAGGAAACTTCTGGCAGGACCAGGTCATGAGATCGGAAGAGCACACGTCTGAACTCCAGTCA
DNA 2: TGACTGGAGTTCAGACGTGTGCTCTTCCGATCTCATGACCTGGTCCTGCCAGAAGTTTCCTTGCACAGTGCGTACTGAGCACTAGATAGC
RNA: AAUUUCUACUCUUGUAGAUAGGAAACUUCUGGCAGGACC
Take B10: the binding signal is -8.93 lnKA in the assay with dAsCas12a E174R, -8.02 lnKA in the assay with dAsCas12a S542R, -2 lnKA with d-enCas12a and -0.483 lnKA with d-enCas12a-Ultra.

B11: TACT (dsDNA)
DNA 1: GCTATCTAGTGCTCAGTACGCACTGTACTAGGAAACTTCTGGCAGGACCAGGTCATGAGATCGGAAGAGCACACGTCTGAACTCCAGTCA
DNA 2: TGACTGGAGTTCAGACGTGTGCTCTTCCGATCTCATGACCTGGTCCTGCCAGAAGTTTCCTAGTACAGTGCGTACTGAGCACTAGATAGC
RNA: AAUUUCUACUCUUGUAGAUAGGAAACUUCUGGCAGGACC
B11: the binding signal is -8.98 lnKA with dAsCas12a E174R, -7.99 lnKA in the assay with dAsCas12a S542R, -2.8 lnKA in the assay with d-enCas12a and -0.733 lnKA in the assay with d-enCas12a-Ultra.

B12: GATC (dsDNA)
DNA 1: GCTATCTAGTGCTCAGTACGCACTGGATCAGGAAACTTCTGGCAGGACCAGGTCATGAGATCGGAAGAGCACACGTCTGAACTCCAGTCA
DNA 2: TGACTGGAGTTCAGACGTGTGCTCTTCCGATCTCATGACCTGGTCCTGCCAGAAGTTTCCTGATCCAGTGCGTACTGAGCACTAGATAGC
RNA: AAUUUCUACUCUUGUAGAUAGGAAACUUCUGGCAGGACC
Turning to B12, the binding signal is -8.27 lnKA with dAsCas12a E174R, -8.34 lnKA with dAsCas12a S542R, -3.86 lnKA in the assay with d-enCas12a and -1.57 lnKA with d-enCas12a-Ultra.

B13: GTAA (dsDNA)
DNA 1: GCTATCTAGTGCTCAGTACGCACTGGTAAAGGAAACTTCTGGCAGGACCAGGTCATGAGATCGGAAGAGCACACGTCTGAACTCCAGTCA
DNA 2: TGACTGGAGTTCAGACGTGTGCTCTTCCGATCTCATGACCTGGTCCTGCCAGAAGTTTCCTTTACCAGTGCGTACTGAGCACTAGATAGC
RNA: AAUUUCUACUCUUGUAGAUAGGAAACUUCUGGCAGGACC
For B13, the binding signal with dAsCas12a E174R was -9 lnKA; with dAsCas12a S542R it was -8.01 lnKA; with d-enCas12a, -5.51 lnKA; with d-enCas12a-Ultra it was -3.27 lnKA.

B14: GGCG (dsDNA)
DNA 1: GCTATCTAGTGCTCAGTACGCACTGGGCGAGGAAACTTCTGGCAGGACCAGGTCATGAGATCGGAAGAGCACACGTCTGAACTCCAGTCA
DNA 2: TGACTGGAGTTCAGACGTGTGCTCTTCCGATCTCATGACCTGGTCCTGCCAGAAGTTTCCTCGCCCAGTGCGTACTGAGCACTAGATAGC
RNA: AAUUUCUACUCUUGUAGAUAGGAAACUUCUGGCAGGACC
Turning to B14, the binding signal with dAsCas12a E174R is -8.97 lnKA; with dAsCas12a S542R, -8.43 lnKA; in the assay with d-enCas12a, -5.65 lnKA; in the assay with d-enCas12a-Ultra, -2.64 lnKA.

B15: CTGT (dsDNA)
DNA 1: GCTATCTAGTGCTCAGTACGCACTGCTGTAGGAAACTTCTGGCAGGACCAGGTCATGAGATCGGAAGAGCACACGTCTGAACTCCAGTCA
DNA 2: TGACTGGAGTTCAGACGTGTGCTCTTCCGATCTCATGACCTGGTCCTGCCAGAAGTTTCCTACAGCAGTGCGTACTGAGCACTAGATAGC
RNA: AAUUUCUACUCUUGUAGAUAGGAAACUUCUGGCAGGACC
As to B15, the binding signal with dAsCas12a E174R is -8.89 lnKA; with dAsCas12a S542R it was -8.52 lnKA; in the assay with d-enCas12a, -5.79 lnKA; with d-enCas12a-Ultra, -3.21 lnKA.

B16: GTAT (dsDNA)
DNA 1: GCTATCTAGTGCTCAGTACGCACTGGTATAGGAAACTTCTGGCAGGACCAGGTCATGAGATCGGAAGAGCACACGTCTGAACTCCAGTCA
DNA 2: TGACTGGAGTTCAGACGTGTGCTCTTCCGATCTCATGACCTGGTCCTGCCAGAAGTTTCCTATACCAGTGCGTACTGAGCACTAGATAGC
RNA: AAUUUCUACUCUUGUAGAUAGGAAACUUCUGGCAGGACC
As for B16, the binding signal with dAsCas12a E174R is -8.95 lnKA; with dAsCas12a S542R, -8.41 lnKA; with d-enCas12a it was -5.69 lnKA; with d-enCas12a-Ultra, -3.33 lnKA.
